# According to the supplement of paper PMC8728848:
# Shown is part of a subset that was picked to be rich in the strongest signals.
# B1: Spy0252 (Streptococcus pyogenes), Q9A1I9_STRP1 (protein)
# chain: MNMKKLASLAMLGASVLGLAACGGKSQKEAGASKSDTAKTEITWWAFPVFTQEKAEDGVGTYEKKLIAAFEKANPEIKVKLETIDFTSGPEKITTAIEAGTAPDVLFDAPGRIIQYGKNGKLADLNDLFTEEFTKDVNNDKLIQASKAGDTAYMYPISSAPFYMALNKKMLKDAGVLDLVKEGWTTDDFEKVLKALKDKGYNPGSFFANGQGGDQGPRAFFANLYSSHITDDKVTKYTTDDANSIKAMTKISNWIKDGLMMNGSQYDGSADIQNFANGQTSFTILWAPAQPGIQAKLLEASKVDYLEIPFPSDDGKPELEYLVNGFAVFNNKDEQKVAASKTFIQFIADDKEWGPKNVVRTGAFPVRTSYGDLYKDKRMEKIAEWTKFYSPYYNTIDGFAEMRTLWFPMVQAVSNGDEKPEDALKAFTEKANKTIKKTQ
# Experiments:
# Experiment in all cases: glycan array binding signal (z-score within array); higher = stronger binding
# Conditions in all cases: glycan notation: IUPAC condensed, linker removed
# Fuc(a1-2)Gal = biological target: Fuc(a1-2)Gal
# Summary of the method: (§1)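 Glycan array data were curated from 3228 arrays in the Consortium for Functional Glycomics database and kept only where the protein sequence was available. Glycan names were converted to IUPAC-condensed notation, and columns mapping to the same glycan were averaged. The binding signal is a within-array Z-score, averaged across arrays of the same protein sequence at different concentrations or buffers and across linkers. Negative Z-scores can be read as non-binding.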
# Fuc(a1-2)Gal6S(b1-4)Glc = biological target: Fuc(a1-2)Gal6S(b1-4)Glc
# Summary of the method: as §1
# [1] = biological target: Fuc(a1-3)[Gal(b1-4)]GlcNAc(b1-2)Man(a1-6)[Gal(b1-4)GlcNAc(b1-2)Man(a1-3)]Man(b1-4)GlcNAc(b1-4)GlcNAc
# Summary of the method: as §1
# Fuc(b1-3)GlcNAc = biological target: Fuc(b1-3)GlcNAc
# Summary of the method: as §1
# Gal(a1-3)Gal(b1-3)GlcNAc = biological target: Gal(a1-3)Gal(b1-3)GlcNAc
# Summary of the method: as §1
# Gal(a1-4)Gal(b1-4)GlcNAc = biological target: Gal(a1-4)Gal(b1-4)GlcNAc
# Summary of the method: as §1
# [2] = biological target: Gal(b1-3)GlcNAc(b1-3)Gal(b1-4)GlcNAc
# Summary of the method: as §1
# [3] = biological target: Gal3S(b1-3)[Fuc(a1-4)]GlcNAc
# Summary of the method: as §1
# Gal4S(b1-4)GlcNAc = biological target: Gal4S(b1-4)GlcNAc
# Summary of the method: as §1
# Gal6S(b1-4)GlcNAc6S = biological target: Gal6S(b1-4)GlcNAc6S
# Summary of the method: as §1
# GalNAc(a1-3)Gal = biological target: GalNAc(a1-3)Gal
# Summary of the method: as §1
# [4] = biological target: GalNAc(b1-3)Gal(a1-4)Gal(b1-4)GlcNAc(b1-3)Gal(b1-4)Glc
# Summary of the method: as §1
# Glc(a1-4)Glc = biological target: Glc(a1-4)Glc
# Summary of the method: as §1
# [5] = biological target: GlcNAc(b1-3)[GlcNAc(b1-6)]GalNAc
# Summary of the method: as §1
# GlcNAc3Prop(b1-4)GlcNAc = biological target: GlcNAc3Prop(b1-4)GlcNAc
# Summary of the method: as §1
# Kdn(a2-3)Gal(b1-3)GlcNAc = biological target: Kdn(a2-3)Gal(b1-3)GlcNAc
# Summary of the method: as §1
# [6] = biological target: Man(a1-2)Man(a1-2)Man(a1-6)[Man(a1-3)]Man
# Summary of the method: as §1
# Man(a1-3)[Man(a1-6)]Man = biological target: Man(a1-3)[Man(a1-6)]Man
# Summary of the method: as §1
# [7] = biological target: Man(a1-3)[Man(a1-6)]Man(a1-6)[Man(a1-2)Man(a1-3)]Man(b1-4)GlcNAc(b1-4)GlcNAc
# Summary of the method: as §1
# [8] = biological target: Man(a1-3)[Man(a1-6)]Man(a1-6)[Man(a1-3)]Man(b1-4)GlcNAc(b1-4)GlcNAc
# Summary of the method: as §1
# Man(a1-6)Man = biological target: Man(a1-6)Man
# Summary of the method: as §1
# [9] = biological target: Neu5Ac(a2-3)Gal(b1-3)GalNAc(b1-4)[Neu5Ac(a2-3)]Gal(b1-4)Glc
# Summary of the method: as §1
# [10] = biological target: Neu5Ac(a2-3)Gal(b1-3)GlcNAc(b1-3)Gal(b1-3)GlcNAc
# Summary of the method: as §1
# [11] = biological target: Neu5Ac(a2-3)Gal(b1-3)[Fuc(a1-4)]GlcNAc
# Summary of the method: as §1
# [12] = biological target: Neu5Ac(a2-3)Gal(b1-3)[Neu5Ac(a2-3)Gal(b1-4)]GlcNAc
# Summary of the method: as §1
# [13] = biological target: Neu5Ac(a2-3)Gal(b1-3)[Neu5Ac(a2-6)]GalNAc
# Summary of the method: as §1
# Neu5Ac(a2-3)Gal(b1-4)Glc = biological target: Neu5Ac(a2-3)Gal(b1-4)Glc
# Summary of the method: as §1
# [14] = biological target: Neu5Ac(a2-3)Gal(b1-4)GlcNAc(b1-2)Man(a1-3)[Neu5Ac(a2-6)Gal(b1-4)GlcNAc(b1-2)Man(a1-6)]Man(b1-4)GlcNAc(b1-4)GlcNAc
# Summary of the method: as §1
# [15] = biological target: Neu5Ac(a2-3)Gal(b1-4)GlcNAc(b1-3)Gal(b1-4)[Fuc(a1-3)]GlcNAc
# Summary of the method: as §1
# [16] = biological target: Neu5Ac(a2-3)Gal(b1-4)GlcNAc6S
# Summary of the method: as §1
binder,measurement,setting,value
B1,glycan array binding signal (z-score),Fuc(a1-2)Gal,-0.143
same,glycan array binding signal (z-score),Fuc(a1-2)Gal6S(b1-4)Glc,-0.255
same,glycan array binding signal (z-score),[1],-0.236
same,glycan array binding signal (z-score),Fuc(b1-3)GlcNAc,-0.263
same,glycan array binding signal (z-score),Gal(a1-3)Gal(b1-3)GlcNAc,-0.267
same,glycan array binding signal (z-score),Gal(a1-4)Gal(b1-4)GlcNAc,-0.203
same,glycan array binding signal (z-score),[2],-0.267
same,glycan array binding signal (z-score),[3],-0.259
same,glycan array binding signal (z-score),Gal4S(b1-4)GlcNAc,-0.249
same,glycan array binding signal (z-score),Gal6S(b1-4)GlcNAc6S,-0.268
same,glycan array binding signal (z-score),GalNAc(a1-3)Gal,-0.212
same,glycan array binding signal (z-score),[4],5.38
same,glycan array binding signal (z-score),Glc(a1-4)Glc,0.228
same,glycan array binding signal (z-score),[5],-0.259
same,glycan array binding signal (z-score),GlcNAc3Prop(b1-4)GlcNAc,0.218
same,glycan array binding signal (z-score),Kdn(a2-3)Gal(b1-3)GlcNAc,-0.248
same,glycan array binding signal (z-score),[6],-0.258
same,glycan array binding signal (z-score),Man(a1-3)[Man(a1-6)]Man,-0.267
same,glycan array binding signal (z-score),[7],-0.273
same,glycan array binding signal (z-score),[8],-0.271
same,glycan array binding signal (z-score),Man(a1-6)Man,-0.283
same,glycan array binding signal (z-score),[9],-0.256
same,glycan array binding signal (z-score),[10],-0.195
same,glycan array binding signal (z-score),[11],-0.279
same,glycan array binding signal (z-score),[12],-0.223
same,glycan array binding signal (z-score),[13],-0.085
same,glycan array binding signal (z-score),Neu5Ac(a2-3)Gal(b1-4)Glc,5.54
same,glycan array binding signal (z-score),[14],-0.259
same,glycan array binding signal (z-score),[15],6.21
same,glycan array binding signal (z-score),[16],-0.268
